Test results taken from PubChem BioAssay AID1628 (Sanford-Burnham Center for Chemical Genomics, 2009).
The campaign covered roughly 190,000 compounds. About 930 (0.49%) were called active. The list shows a part of the results. Entries with a potency or affinity are not part of this list. A number with no mark means an inactive call.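 The calls were made as follows: active = z-score of insulin promoter reporter brightness in nuclei below -3 at 5 µM, with at least 500 cells counted; inconclusive = wells with under 500 cells, flagged as toxic or sparse; inactive = the rest.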

Test: decrease of insulin promoter-GFP reporter – imaging, high-content screening, mouse beta cells (AID 1628)
Conditions: MIN6 insulin promoter GFP reporter, at 5 µM, stronger effect = lower value

SMILES	z-score
CCS(=O)(=O)N1Cc2ccccc2CC1C(=O)OCC(=O)Nc1ccc(C)cc1 (configuration not stated)	5.05
CCOC(=O)C(C)S(=O)(=O)c1ccc(C(F)(F)F)cn1 (configuration not stated)	-4.01 (active)
Cc1nc2[nH]c(=O)c3c(n2n1)NC1=C(C(=O)CC(C)(C)C1)C3c1ccccc1 (configuration not stated)	-4.42 (active)
C=CCN1C(=O)C(O)(CC(=O)c2ccc(OC)cc2OC)c2cc(Br)ccc21 (configuration not stated)	-4.05 (active)
CC(=Nc1ccc(C)cc1C)c1sc2ccccc2c1O	3.96
CCCN(CCC)c1ccc(/C=C/c2ccc3cc(OCC)ccc3n2)cc1	5.3
CCCCCCc1cc2cc(-c3nnc(-c4ccccc4O)o3)c(=O)oc2cc1O	7.49
OCCC1CN(Cc2cccn2-c2ncccn2)CCN1CCc1ccccc1 (configuration not stated)	-3.43 (active)
CC(/C=C/c1ccco1)=N\NC(=O)C(O)c1ccccc1 (configuration not stated)	-4.52 (active)
Cc1ccc(CNc2ccc3c(c2)OCO3)cc1	5.54
CC(C)(C)C(=O)c1sc2nc(-c3cccs3)cc(C(F)(F)F)c2c1N	13.8
COc1ccc2c(=O)c(-c3ccccc3)coc2c1	-0.45
O=C(NCCCn1ccnc1)/C(=C/c1ccco1)NC(=O)c1cccs1	3.41
Cc1ccc(/C=N/NC(=O)NC2CCCCC2)o1	-4.13 (active)
Cc1cc(N2CCCC2)ccc1/C=C1\NC(=S)N(C)C1=O	10.4
O=C(Nc1nnc(-c2ccc(Cl)s2)o1)C1CC1	2.8
COCCNC(=S)N/N=C(\C)c1ccc2cc(OC)ccc2c1	3.43
CCOc1cc([N+](=O)[O-])cc2c1C(=O)Nc1ccccc1O2	5.94
Cc1cc(NC(=O)/C(C#N)=C/c2ccc(-c3ccc(SC(F)F)cc3)o2)n(-c2ccccc2)n1	3.43
CCOC(=O)Cc1csc(NC(=O)c2sc3nc4c(C)cc(C)cc4cc3c2N)n1	4.73
NC(=O)c1cc2ccc(O)cc2oc1=NCc1ccccc1	6.96
C/C(CC(=O)NCc1ccc(Cl)cc1)=N\NC(=O)Cc1ccccc1	-4.08 (active)
COc1cccc(-c2nc(N3CCCCC3C)c3ccccc3n2)c1O (configuration not stated)	-3.15 (active)
CN1CCN(C2=CC3=CC(=C(C#N)C#N)CCC3CC2)CC1 (configuration not stated)	10.9
COc1ccc(/C=C2/SC(=O)N(CCNC(=O)C3CCCN3C(=O)c3cccs3)C2=O)cc1 (configuration not stated)	-4.56 (active)

SMILES	z-score
Oc1ccc(CN2CCC(Cc3ccccc3)CC2)c2cccnc12	-5.12 (active)
N#C/C(=C\C1=C(N2CCOCC2)C(=C\c2ccc(Cl)cc2)/CC1)C(=O)Nc1ccccc1F	3.27
CCOC(=O)CN1C(=O)S/C(=C/c2ccc(N3CCCCC3)o2)C1=O	5.8
Cc1n[nH]c(C)c1S(=O)(=O)N1CCCC(C(=O)N2CCN(c3ccc(Cl)cc3)CC2)C1 (configuration not stated)	-3.2 (active)
CC(=O)N1CCc2cc(Br)cc(S(=O)(=O)CCC(=O)Nc3c(C)n(C)n(-c4ccccc4)c3=O)c21	2.32
CCCCN1C(=O)/C(=C/C=C2\N(C)c3ccccc3C2(C)C)SC1=S	10.9
Cc1cc(S(=O)(=O)NC2CCCCC2)c(C)s1	3.49
NC(=S)N/N=C/c1cccc(O)c1O	-5.73 (active)
N#C/C(=C/c1ccc(N2CCOCC2)o1)C(=O)Nc1ccccc1	4.15
COc1ccccc1/C=N/n1c(N)c(S(=O)(=O)c2cccs2)c2nc3ccccc3nc21	-3.63 (active)
C(=N\c1nc2ccccc2[nH]1)/c1cccs1	-1.35
COc1ccc(CN2C(=O)/C(=C/c3ccc(-c4ccc(Cl)c(C(=O)O)c4)o3)SC2=S)cc1	5.56
CCOC(=O)c1c(C)nc2c(c1C)c(=O)oc1ccccc12	0.62
CCn1c(SCC(=O)Nc2cc(C)on2)nc2c(c1=O)SC(C)C2 (configuration not stated)	-3.41 (active)
COc1ccc(-c2csc(NC(=O)c3ccccc3NS(=O)(=O)c3ccc(F)c(F)c3)n2)cc1	-4.95 (active)
O=C(OCCN1C(=O)c2cccc3c(N4CCOCC4)ccc(c23)C1=O)c1ccc(Cl)cc1Cl	3.13
COc1cc(OC)c(-c2c3cc(O)c(=O)cc-3oc3cc(O)c(O)cc23)cc1OC	11.4
CCCN1C=CC(=C/C=C(\C#N)C(=O)OCC)C=C1	3.98
CCN(CC)C(=O)c1sc(NC(=O)c2ccncc2)c(C(=O)OC)c1C	-4.37 (active)
C/C=C/c1ccc(OCCCN2C(=O)NC(C)(C)C2=O)c(OC)c1	-0.86
CCOC(=O)/C(C#N)=C/C=C1\C=Cc2ccccc2N1CC	4.84
c1ccc(-c2nnc3sc(CN4CCc5ccccc54)cn23)cc1	-0.03
CS(=O)(=O)N1CCc2cc(-c3csc(NC(=O)Cc4cccs4)n3)ccc21	-3.24 (active)
CC(C)C[C@@H]1NC(=O)[C@H](C(C)C)NC(=O)c2cc([N+](=O)[O-])cc(I)c2NCC[C@@H](C(N)=O)NC1=O	-5.69 (active)
COc1ccc(C(=O)Nn2cnnc2)cc1OC	4.36

SMILES	z-score
CC(=O)c1n[nH]nc1Nc1nc(C)cc(C)n1	0.61
COc1ccc(NC(=O)c2[nH]c(C)c(C(C)=O)c2C)cc1Cl	3.83
CC(C)(C)NC(=O)N1CCC(CO)(Cc2ccccc2Cl)CC1	-3.59 (active)
O=C(c1cc([N+](=O)[O-])ccc1N1CCCC1)N1CCCC1	3.06
COC(=O)c1ccnc(SCC(=O)c2ccccc2)c1	-3.59 (active)
O=[N+]([O-])c1ccc(N/N=C/c2c[nH]c3ccccc23)cc1	3.11
Cc1ccc2nc(SCC(=O)Nc3ccc(C)c([N+](=O)[O-])c3)[nH]c2c1	-4.5 (active)
O=C1S/C(=C\c2ccc(N3CCOCC3)o2)C(=O)N1c1ccccc1	12.7
Cc1cc(Cl)ccc1OCC(=O)OCC(=O)Nc1ccc(F)c([N+](=O)[O-])c1	-5.99 (active)
Cc1ccc(C(=O)NCCCn2ccnc2)cc1[N+](=O)[O-]	5.54
C=CCSc1nnc(C)c(/C=C/Nc2ccc(Cl)cc2)n1	5.19
CC1CC(C)CN(C(=O)C(NS(=O)(=O)c2ccc3c(c2)oc(=O)n3C)C(C)C)C1 (configuration not stated)	-5.42 (active)
Cc1cc(SCC(=O)N2CCCC2)nc2ccccc12	-0.89
CCCCN1C(=O)/C(=C/C=C2/CC(C)(C)CN2C)SC1=S	16.2
COc1ccc(-n2nc([N+](=O)[O-])c(=NCc3ccco3)n2O)cc1	4.25
CN(C)c1ccc(/C=N/NC(=O)CN(c2ccccc2Cl)S(C)(=O)=O)cc1Br	3.57
O=C(Nc1ccc(F)cc1)Nc1cc(OCC(F)(F)F)cc(OCC(F)(F)F)c1	-3.21 (active)
Nc1nnc(-c2cc3c(ccc4ccccc43)oc2=O)s1	8.81
COc1ccc(C2C(C(C)=O)=C(C)N=c3s/c(=C\c4cc(C)n(C)c4C)c(=O)n32)c(OC)c1 (configuration not stated)	8.76
COc1ccc(NC2=Nc3ccccc3N3C2=Nc2c(c(C)nn2-c2ccc(C)cc2)C3c2cccnc2)cc1 (configuration not stated)	3.08
O=C1S/C(=C\c2ccc(N3CCOCC3)o2)C(=O)N1Cc1ccc(F)cc1	8.79
O=C(CSc1ncccn1)NC(=O)c1ccccc1	0.73
CC(=O)Nc1ccc2nc(NC(=O)COc3ccccc3C)sc2c1	2.47
COc1ccc2c(C(=O)CN(C)C3CCCCC3)c[nH]c2c1	4.45
CCn1c(SCC(=O)c2c[nH]c3ccccc23)nc2cc(S(=O)(=O)N3CCOCC3)ccc21	3.09

SMILES	z-score
CCCc1cc(-n2ccnc2)n2c(nc3ccccc32)c1C#N	5.52
CCOc1ccc(N2C(N)=NC(N)=NC2(C)C)cc1	-4.31 (active)
NC(=O)CC[C@@H]1NC(=O)[C@@H]2CCCN2C(=O)c2cc([N+](=O)[O-])cc(I)c2NCCCC[C@@H](C(=O)NC(CC(=O)O)C(N)=O)NC1=O (some centres not stated)	-4.71 (active)
O=C(Nc1nc2ccccc2n1CCN1CCOCC1)c1ccc(COc2ccccc2Br)o1	-3.48 (active)
Cc1ccc(CN=Cc2[nH]c3ccc(Br)c(Cl)c3c2O)cc1	9.43
Cc1ccn2c(=O)cc(C)nc2c1	2.27
Cc1ccn2c(Nc3ccccc3C)c(-c3ccccn3)nc2c1	-3.6 (active)
Cc1[nH]c2ccccc2c1C(=O)CN1CCCCC1C (configuration not stated)	-1.61
CCn1cc(C(=O)NCCN(C)CCc2ccccc2)c(=O)c2cc(S(=O)(=O)N(C)C)ccc21	3.87
CS(=O)(=O)ON=C1CCN(S(=O)(=O)c2ccccc2)CC1	3.51
Cc1cccc2sc(NC(=O)C3CCCN(S(=O)(=O)c4cccc5nonc45)C3)nc12 (configuration not stated)	6.61
COc1ccc(OC)c(/C(O)=C/C(=O)C(=O)Nc2cc(C)cc(C)c2)c1	-5.01 (active)
COc1ccc2[nH]cc(CCN3C(=O)CCC3=O)c2c1	-5.12 (active)
CCc1ccc(CN(C)C(=O)CCc2nnc(-c3ccc(-c4ccccc4)cc3)o2)nc1	-3.31 (active)
O=C(CN1CCOCC1)Nc1nc(-c2ccc3c(c2)CCN3S(=O)(=O)c2ccccc2)cs1	-3.24 (active)
CN(C)C(=O)CN(c1ccc2c(c1)OCO2)S(C)(=O)=O	3.6
CCOC(=O)C1C(=O)C=C(/C=C/c2ccc(N(C)C)cc2)CC1c1ccccc1 (configuration not stated)	9.81
COc1ccc(C(=O)CSc2nnc(Cn3cnc4ccccc43)o2)cc1	-3.47 (active)
O=C(CC12CC3CC(CC(C3)C1)C2)NCC(=O)N1CCc2ccccc2C1	3.34
CCN1CC=C2C(C#N)=C(N)C(C#N)(C#N)C(c3cc(Cl)ccc3Cl)C2C1 (configuration not stated)	15.3
CCc1c(C)nc2ncnn2c1N1CCC(C(=O)Nc2ccc(C)cc2)CC1	-5.25 (active)
COc1ccc(C(=O)N(CN2CCCC2=O)c2ccc(C)cc2)cc1	3.42
